Measurements reported in PubChem BioAssay AID485317 (Broad Institute, 2010).
In all, about 290,000 compounds went through this assay and about 11,000 (3.8%) were called active. Many of the other results were omitted from the sample, so actives are more common in it than they were. Values without a mark were called inactive.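 How the source made its calls: active means mean replicate inhibition above about 79%, with every replicate also reaching it (limit read from the data); inconclusive means only one of the two criteria met; inactive means mean below limit and not every replicate reaching it.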

Each molecule was assayed against FAD-linked sulfhydryl oxidase ALR (Homo sapiens) (UniProt P55789) (assay: ALR-catalysed DTT oxidation blockers – biochemical, H2O2 detection, HRP-luminol luminescence, single point, primary screen (AID 485317)). Settings: purified ALR, hits give high values, concentration not given here.
Chain of FAD-linked sulfhydryl oxidase ALR (Homo sapiens) (P55789 whole entry, looked up): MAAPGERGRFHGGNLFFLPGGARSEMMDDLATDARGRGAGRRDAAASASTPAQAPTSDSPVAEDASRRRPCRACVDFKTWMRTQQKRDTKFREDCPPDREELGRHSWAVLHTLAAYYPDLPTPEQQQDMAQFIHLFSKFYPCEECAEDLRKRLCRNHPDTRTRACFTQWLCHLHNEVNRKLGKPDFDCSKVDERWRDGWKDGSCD

SMILES	inhibition
Cc1ccc(NC(=O)CSc2nnc(COc3ccccc3C)o2)cc1	-0.274%
S=c1[nH]nc(-c2ccco2)n1/N=C/c1ccccc1	94.9% (active)
Cn1cccc1C(=O)NNC(=O)COc1ccc(Br)cc1	-4.16%
O=C(c1ccc(F)c(S(=O)(=O)N2CCOCC2)c1)N(CCc1ccccc1)Cc1ccccc1	-7.64%
Cc1cc(C(=O)Nc2nnc(C3CC3)s2)c(C)s1	-0.2%
Cc1ccc(N2NC(=O)/C(=C/C=C/c3ccco3)C2=O)cc1C	97.4% (active)
CCC1(C)NC(=O)N(CC(=O)N2CCN(c3cccc(Cl)c3)CC2)C1=O (centres undefined)	1.58%
COc1cc(OC)cc(-c2sc3ccc(OC)cc3c2-c2ccc3cc[nH]c3c2)c1	0.621%
Cc1ccc(CSCC(=O)N(C)CC(=O)Nc2ccc(C)cc2)cc1	-0.0315%
O=C(Nc1ccc2c(c1)OCO2)C1CC1(Cl)Cl (centres undefined)	-6.35%
O=C1CSC(=S)N1c1ccc(Cl)c(Cl)c1	38.1%
CC(CNC(=O)Cn1cnc2c(OCc3ccccc3)ncnc21)c1ccccc1 (centres undefined)	-1.23%
CC(=O)Nc1ccc(NC(=O)CSc2ncnc3c2cnn3Cc2ccccc2)cc1	-9.78%
COc1ccccc1C1C2=C(COC2=O)Nc2cc3c(cc21)OCO3 (centres undefined)	97.9% (active)
CC(C)(C)N1CC(c2nc3ccccc3n2Cc2ccc(F)cc2)CC1=O (centres undefined)	-2.5%
CC1CCCCC1NC(=O)COc1ccc(C#N)cc1 (centres undefined)	0.208%
Cc1ccc([C@@H]2CC=C(C(=O)O)[C@H](c3cccc(Cl)c3)N2S(=O)(=O)c2ccc(C)cc2)cc1	4.58%
CC1CCCCC12NC(=O)N(CC(=O)OCc1c(F)cccc1Cl)C2=O (centres undefined)	25.1%
O=C(Cn1nc(Cc2cccnc2)c2ccccc2c1=O)NCC1CCCO1 (centres undefined)	98% (active)
COc1ccc(N2CCN(C(=O)CN3C(=O)COc4ccccc43)CC2)cc1	38%
CCC1(c2ccccc2)NC(=O)N(CC(=O)c2ccc3c(c2)OCO3)C1=O (centres undefined)	0.023%
CC1=CC(C)(C)Nc2ccc(OC(=O)CN3C(=O)C4CCCCC4C3=O)cc21 (centres undefined)	85.4% (active)
CN(C(=O)COC(=O)Cc1ccccc1[N+](=O)[O-])C1CCS(=O)(=O)C1 (centres undefined)	-19.5%
COc1ccc(CNC(=O)C2(CC3CC(c4ccccc4)=NO3)CCN(C(=O)c3cccc(O)c3)CC2)cc1 (centres undefined)	-2.44%

SMILES	inhibition
CC(C)c1ccc(NC(=O)COC(=O)c2ccc(CN3CCCC3=O)cc2)cc1	-43.2%
CCCCN(CC)CCCNC(=O)CS(=O)(=O)Cc1nc(-c2cccc(OC)c2)oc1C	98.8% (active)
CC(=O)Nc1ccc(-c2nc3ccccc3o2)cc1	-1.09%
CCCSc1ccc([C@H]2N[C@@](Cc3ccccc3)(C(=O)OC)[C@H]3C(=O)N(C)C(=O)[C@@H]23)cc1	4.44%
Nc1nnc(SCC(=O)NCC(=O)Nc2ccc(F)c(F)c2F)s1	1.09%
Cc1noc(NS(=O)(=O)c2ccc(N/C=C/C(=O)c3ccccc3)cc2)c1C	85.4% (active)
CCn1nc(C(=O)Nc2ccc(N3CCOCC3)cc2)c2ccccc2c1=O	-11.2%
CN(C)CCCN(C(=O)c1ccc(S(=O)(=O)N2CCCCCC2)cc1)c1nc2cc3c(cc2s1)OCCO3	-4.06%
CCOc1ccc(NC(=O)CN(C)C(=O)Cn2c(=O)cnc3ccccc32)cc1OCC	-5.33%
O=C(O)c1ccc(N/N=C/c2cn(-c3ccccc3)nc2-c2cccs2)cc1	98.9% (active)
O=C(CN1CCOC1=O)N1CCCC(Nc2ccc(F)c(F)c2)C1 (centres undefined)	12.5%
C=CCC[C@@H](Cc1ccc(F)cc1)C(=O)OC[C@@H](C)NC(=O)[C@H](CC=C)CC(=O)N(CCO)Cc1ccccc1	-10.3%
O=C1CCCCC1Sc1ccc(Cl)cc1[N+](=O)[O-] (centres undefined)	-27.8%
COc1ccc(NC(=O)CN(C)C(=O)c2ccc(NC3CC3)c([N+](=O)[O-])c2)cc1	9.73%
O=C(O)/C=C/C(=O)Nc1ccc(F)cc1F	5.9%
Cc1cccc(CSc2nc3c(c(=O)n2C)SCC3)c1	99% (active)
CCc1ccc(S(=O)(=O)NCC(O)COc2ccc(OC)cc2)cc1 (centres undefined)	-11.7%
Cc1ccc(SC(=O)COc2ccc(C)c(C)c2)cc1	98.5% (active)
Cc1ccc(C2SCC(=O)N2c2ccccc2)cc1 (centres undefined)	98.3% (active)
COc1ccc(/C=N/NC(=O)c2cc(-c3cccc(C)c3)nc3ccccc23)cc1O	12.4%
COC(=O)[C@]1(CC(C)C)N[C@H](c2ccc(SC3CCCCC3)cc2)[C@@H]2C(=O)N(C)C(=O)[C@@H]21	-4.22%
Cc1oc2nc(SCC(=O)NCc3cccnc3)nc(N)c2c1C	-4.94%
CC(=O)Nc1ccc(Nc2c3ccccc3nc3ccccc23)cc1	89.9% (active)
O=C(CN1C(=O)NC2(CCOc3ccccc32)C1=O)Nc1cccc([N+](=O)[O-])c1 (centres undefined)	13.9%

SMILES	inhibition
C=CCSc1ccc(S(=O)(=O)N2CCN(C)CC2)cn1	0.831%
CCOC(=O)Cc1csc(NC(=O)C(C)(C)C)n1	-0.763%
COc1ccc(C(=O)C(C)OC(=O)c2cccc(S(=O)(=O)Nc3c(C)n(C)n(-c4ccccc4)c3=O)c2)cc1 (centres undefined)	-0.831%
COc1cc(OC)cc(C(=O)NC(C(=O)N2CCC2)C(C)C)c1 (centres undefined)	3.67%
CCn1c(SCc2ccccc2)nc2cc(OC)c(OC)cc2c1=O	-2.54%
CCOc1ccc2[nH]c(C(=O)N/N=C/c3cccc(OC)c3OC)cc2c1	-44.7%
Cc1ccc(CSCC(N)C(=O)O)cc1 (centres undefined)	99.1% (active)
O=C(O)c1ccc(/C=N/Nc2nc(N3CCCCC3)nc(N3CCCCC3)n2)cc1	3.03%
Cc1cc(N=Nc2ccc3ccccc3c2)ccc1O	86% (active)
Cc1cccc(NC(=O)c2nc(S(=O)(=O)Cc3ccccc3)ncc2Cl)c1	4.68%
Nn1c(SCC(=O)Nc2nccs2)nncc1=O	98.8% (active)
Cc1ccc2nc(SCC(=O)N3CC(C)OC(C)C3)nc(=O)n2c1 (centres undefined)	-0.878%
COC(=O)C1=C(C)N(Cc2ccccc2)C(=NCCCOC(C)C)N[C@H]1c1ccccc1	-6.98%
Cc1ccc(-c2cc(=O)[nH]c(NCc3ccccc3)n2)cc1	-7.47%
Cn1c2ccccc2c(=O)c2c(=O)n(Cc3ccco3)c(COc3ccccc3)nc21	96.8% (active)
COc1ccccc1C(=O)Nc1ccc(Nc2ccccc2)cc1	-2.18%
COc1cc(C2C(C(=O)c3ccc(C)o3)=C(O)C(=O)N2CCc2ccccc2)ccc1O (centres undefined)	51.3%
Cc1cc(SCC(=O)c2ccccc2)nc(SCC(=O)c2ccccc2)n1	1.19%
COc1cccc(OC)c1C(=O)N1CCN(Cc2cccnc2)CC1	6.59%
Cn1c(CNC(=O)c2ccccc2F)nnc1SCc1ccc(F)cc1	-2.09%
C=CCn1c(SCC(=O)CC(=O)OCC)nc2cc(C(=O)N3CCC(C(N)=O)CC3)ccc2c1=O	26.8%
O=C(CNC(=O)c1ccccc1F)OCC(=O)c1c[nH]c2ccccc12	-4.95%
CN(C)C(CNC(=O)CCCOc1ccccc1)c1ccco1 (centres undefined)	3.18%
O=C(OCC(=O)N1CCCCC1)c1ccc(OC(F)(F)F)cc1	-5.55%

SMILES	inhibition
O=C1CN(C(=O)COC(=O)/C=C/c2ccc(F)cc2)c2ccccc2N1	-2.48%
COc1ccc(C(=O)NCC2CCCCC2)cc1S(=O)(=O)N1CCCC1	-2.78%
CCCCn1c(N)c(N(CCOC)C(=O)c2cccc(S(=O)(=O)N(C)c3ccccc3)c2)c(=O)[nH]c1=O	-2.15%
O=C(/C=C/c1ccc(Cl)cc1Cl)NCc1ccco1	-6.98%
COc1ccc(-c2cn[nH]c2-c2ccc(OC)cc2)cc1	0.7%
O=C(C[n+]1ccccc1)N/N=C/c1ccc(O)cc1	98.9% (active)
CC1CC(C)(C)NC(=S)N1CCC(=O)N1CCN(Cc2ccccc2)CC1 (centres undefined)	-28.3%
O=C(Nc1cccc(S(=O)(=O)N2CCOCC2)c1)C12CC3CC(CC(C3)C1)C2	-1.07%
CCCc1nnc(NC(=O)CN2C(=O)c3ccccc3S2(=O)=O)s1	1.19%
O=C1CC(c2ccccc2)C(=O)N1c1cccc(O)c1 (centres undefined)	14.5%
Cc1ccc(CN2CC(C(=O)NNC(=O)Cn3ccc(C(F)(F)F)n3)CC2=O)cc1 (centres undefined)	-1.18%
COc1ccccc1CNS(=O)(=O)c1cc2c3c(c1)CCC(=O)N3CCC2	-0.847%
COc1cc(/C=N\Nc2nc(-c3cccs3)c(NC(C)=O)s2)ccc1O	98.9% (active)
Cc1cc(Nc2ccccc2)n(C(=O)c2ccc(N)cc2)n1	28.5%
Cc1ccc(-n2c(-c3ccc(Cl)cc3)n[nH]c2=S)cc1	-1.26%
CC(C)Oc1ccc(S(=O)(=O)N2CCOCC2)cc1NC(=O)C1CCCC1	0.587%
Cc1ccc(C(=O)CSc2nnc(Cn3nnc4ccccc43)n2C)cc1	39.7%
CC1CCc2sc(C(=O)NCC(c3ccco3)N3CCCCC3)cc2C1 (centres undefined)	-3.3%
CCOC(=O)CSc1ccccn1	-2.85%
O=C(/C=C/c1ccccc1[N+](=O)[O-])NCC1CCCO1 (centres undefined)	-4.47%
O=C(COC(=O)c1cccc(Cl)c1)NC1CCCCCCC1	-2.57%
Cc1ccc(N=C2NC(=O)/C(=C/C=C/c3ccco3)S2)cc1C	88.6% (active)
